Laboratory results: PubChem BioAssay
The source made the active and inactive calls. Unless noted, how the calls were made is not given here.

Key:
[1] = system: Wnt5a (protein binding on small-molecule microarray); test: small molecules binding Wnt5a protein – biophysical, small-molecule microarray, 635/667 nm fluorescence, primary screen (AID 1142); conditions: 635 nm fluorescence, higher = more signal;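 further: fluorescence read at 667 nm with signal to noise per printed feature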
[2] = ATP-based viability of Huh7 replicon cells – cell-based, CellTiter-Glo luminescence, basal, 48 h, cytotoxicity control for HCV replication inhibitor project, primary screen (AID 1143); conditions: higher = more signal, called active from +8 up or from −8 down;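 further: Huh7 hepatoma cells carrying a hepatitis C replication reporter with no stimulus; test concentration not given here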
[3] = Pseudomonas biofilm growth suppression – PAO1 strain, BacTiter-Glo luminescence, LB-PBS, primary screen (AID 1144); conditions: P. aeruginosa PAO1 biofilm, 12 h, higher = more signal
[4] = basal CRE-LacZ reporter activity in PC12 – cell-based, unstimulated, primary screen (AID 1145); conditions: no forskolin, luminescence, 4.5 h, higher = more signal, called active from +8 up or from −8 down
[5] = forskolin-driven CRE-LacZ activity in PC12 – cell-based, CRE-LacZ reporter, forskolin-stimulated, primary screen (AID 1146); conditions: luminescence, 4.5 h, higher = more signal, called active from +8 up or from −8 down;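 further: PC12 cells with 6xCRE LacZ reporter stimulated by forskolin 10 µM; beta-galactosidase reporter signal reflecting CREB driven transcription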
[6] = molecular target: Streptavidin (Streptomyces avidinii) (UniProt P22629); test: compounds binding control protein streptavidin – biophysical, small-molecule microarray, 635/667 nm fluorescence, artefact control for SMM compound annotation, primary screen (AID 1147); conditions: higher = more signal;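 further: signal reflects streptavidin binding to arrayed compounds as a control protein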
[7] = probe aInhba binding on compound microarray – biochemical, small-molecule microarray, 635/667 nm fluorescence, primary screen (AID 1148); conditions: higher = more signal;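 further: score merges 667nm spot fluorescence with signal-to-noise for antibody binding to printed compounds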
Torsin-1A (Homo sapiens) [8] = molecular target: Torsin-1A (Homo sapiens) (UniProt O14656); test: TOR1A wild-type binding on microarray – cell lysate, small-molecule microarray, lysate, 635/667 nm, primary screen (AID 1149); conditions: COS7 hTOR1A-WT lysate, 635 nm fluorescence, higher = more signal
Torsin-1A (Homo sapiens) [9] = molecular target: Torsin-1A (Homo sapiens) (UniProt O14656); test: torsin A mutant lysate binding on microarrays – cell lysate, small-molecule microarray, COS7 lysate, 635/667 nm fluorescence, primary screen (AID 1150); conditions: COS7 hTOR1A mutant lysate, 635 nm fluorescence, higher = more signal;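 further: score pools 667 nm emission and signal to noise measuring lysate protein binding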
[10] = system: Sonic hedgehog protein (Shh); test: Sonic hedgehog microarray binding compounds – biochemical, small-molecule microarray, 635/667 nm fluorescence, primary screen (AID 1151); conditions: 635 nm fluorescence, higher = more signal;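 further: Shh protein binding to compounds spotted on small-molecule microarray slides; score combines spot fluorescence intensity with signal-to-noise across triplicate slides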
[11] = optical density shifts of acrAB sulA E. coli – strain DRC41, OD650, 48 h, E. coli filamentation inducer project, primary screen (AID 1152); conditions: higher = more signal, called active from +8 up or from −8 down;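 further: E. coli MC1000 strain DRC41 lacking acrAB efflux pump and sulA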
[12] = probe aLefty1 binding on compound microarray – biochemical, small-molecule microarray, 635/667 nm fluorescence, primary screen (AID 1153); conditions: higher = more signal;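 further: score merges spot fluorescence with signal-to-noise ratio from the scanned slide images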
[13] = plasmodial surface anion channel blockers, osmotic lysis – cell-based, P. falciparum Indochina, OD700, 1 h, primary screen (AID 1154); conditions: P. falciparum Indochina infected RBC osmotic lysis, higher = more signal, called active from +8 up or from −8 down
[14] = plasmodial surface anion channel blockers, osmotic lysis – cell-based, P. falciparum Indochina, OD700, 2 h, primary screen (AID 1155);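 further: lysis reports solute entry through the parasite surface anion channel PSAC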; conditions: P. falciparum Indochina infected erythrocytes, higher = more signal, called active from +8 up or from −8 down
[15] = changes in parasitized red cell lysis, either direction – P. falciparum Indochina, OD700, 3 h, PSAC antagonist project, primary screen (AID 1156); conditions: P. falciparum-infected erythrocytes, osmotic lysis, higher = more signal, called active from +8 up or from −8 down
[16] = plasmodial surface anion channel blockers, osmotic lysis – cell-based, P. falciparum Indochina, OD700, 18 h, primary screen (AID 1157); conditions: P. falciparum Indochina infected erythrocytes, osmotic lysis OD700, 18 h; higher = more signal, called active from +8 up or from −8 down
[17] = S6 kinase pathway phospho-S6 level changes – cell-based, A549, cytoblot, luminescence, serum-stimulated, primary screen (AID 1158); conditions: 5 h, higher = more signal;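 further: serum-stimulated A549 lung adenocarcinoma cells; signal is phosphorylated S6 detected by cytoblot immunostaining with HRP secondary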
[18] = molecular target: NADPH oxidase 2 (Homo sapiens) (UniProt P04839); test: compounds shifting NOX2 Amplex Red fluorescence – cell-based, HEK293-NOX2, PMA-stimulated, NOX inhibitor project, primary screen (AID 1159); conditions: 45 min, higher = more signal, called active from +8 up or from −8 down; further: test concentration not given here
[19] = molecular target: NADPH oxidase 4 (Homo sapiens) (UniProt Q9NPH5); test: compounds shifting NOX4 Amplex Red fluorescence – cell-based, HEK293-NOX4, tetracycline-induced, NOX inhibitor project, primary screen (AID 1160); conditions: HEK293-NOX4, Amplex Red H2O2 fluorescence, 45 min; higher = more signal, called active from +8 up or from −8 down
[20] = molecular target: NADPH oxidase 5 (Homo sapiens) (UniProt Q96PH1); test: compounds shifting NOX5 Amplex Red fluorescence – cell-based, HEK293-NOX5, NOX inhibitor project, primary screen (AID 1161); conditions: HEK293-NOX5, ionomycin, 45 min, higher = more signal
Sequence of NADPH oxidase 5 (Homo sapiens) (Q96PH1 whole entry, looked up): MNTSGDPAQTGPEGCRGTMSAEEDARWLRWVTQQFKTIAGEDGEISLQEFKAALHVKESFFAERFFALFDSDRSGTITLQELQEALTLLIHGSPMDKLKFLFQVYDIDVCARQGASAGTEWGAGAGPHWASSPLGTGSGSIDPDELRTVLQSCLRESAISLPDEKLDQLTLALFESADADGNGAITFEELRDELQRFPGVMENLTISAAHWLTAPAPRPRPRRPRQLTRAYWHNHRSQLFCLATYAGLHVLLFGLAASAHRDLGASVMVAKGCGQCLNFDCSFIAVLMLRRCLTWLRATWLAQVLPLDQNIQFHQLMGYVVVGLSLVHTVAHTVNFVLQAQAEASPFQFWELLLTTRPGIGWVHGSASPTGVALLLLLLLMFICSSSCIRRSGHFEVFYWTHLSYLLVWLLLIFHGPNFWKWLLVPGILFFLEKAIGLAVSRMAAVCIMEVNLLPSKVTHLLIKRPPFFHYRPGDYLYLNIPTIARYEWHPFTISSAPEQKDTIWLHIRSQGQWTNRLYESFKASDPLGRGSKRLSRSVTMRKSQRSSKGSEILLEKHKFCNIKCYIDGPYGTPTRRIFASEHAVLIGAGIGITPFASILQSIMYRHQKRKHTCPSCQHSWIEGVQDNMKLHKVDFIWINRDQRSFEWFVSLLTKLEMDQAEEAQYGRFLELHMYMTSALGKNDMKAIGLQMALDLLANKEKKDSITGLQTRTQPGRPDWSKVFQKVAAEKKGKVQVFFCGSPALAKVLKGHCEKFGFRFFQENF

Sequence of Torsin-1A (Homo sapiens) (O14656 whole entry, looked up): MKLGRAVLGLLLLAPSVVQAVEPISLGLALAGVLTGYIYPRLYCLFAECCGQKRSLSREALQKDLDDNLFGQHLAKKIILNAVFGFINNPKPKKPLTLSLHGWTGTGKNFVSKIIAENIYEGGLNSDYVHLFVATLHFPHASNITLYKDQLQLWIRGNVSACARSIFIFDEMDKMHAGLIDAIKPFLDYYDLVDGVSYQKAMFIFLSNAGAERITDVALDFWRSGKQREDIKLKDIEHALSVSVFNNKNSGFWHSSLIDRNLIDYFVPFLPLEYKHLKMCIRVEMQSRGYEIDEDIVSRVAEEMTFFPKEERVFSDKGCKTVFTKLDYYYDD
Sequence of NADPH oxidase 4 (Homo sapiens) (Q9NPH5 whole entry, looked up): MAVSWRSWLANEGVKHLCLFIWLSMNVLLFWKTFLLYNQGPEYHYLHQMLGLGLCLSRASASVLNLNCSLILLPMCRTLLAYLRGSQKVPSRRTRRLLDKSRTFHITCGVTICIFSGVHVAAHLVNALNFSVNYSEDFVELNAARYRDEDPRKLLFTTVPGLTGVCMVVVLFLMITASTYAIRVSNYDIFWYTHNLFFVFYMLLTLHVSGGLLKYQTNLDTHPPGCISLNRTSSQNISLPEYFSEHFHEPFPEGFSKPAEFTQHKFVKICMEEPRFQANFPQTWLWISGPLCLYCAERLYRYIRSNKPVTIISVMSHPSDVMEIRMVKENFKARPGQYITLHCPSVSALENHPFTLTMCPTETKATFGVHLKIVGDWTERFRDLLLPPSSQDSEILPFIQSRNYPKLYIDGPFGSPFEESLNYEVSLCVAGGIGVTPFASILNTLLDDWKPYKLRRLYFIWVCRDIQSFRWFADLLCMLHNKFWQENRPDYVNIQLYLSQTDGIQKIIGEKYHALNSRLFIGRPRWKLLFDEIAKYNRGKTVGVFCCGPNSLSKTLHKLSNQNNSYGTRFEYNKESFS
Sequence of NADPH oxidase 2 (Homo sapiens) (P04839 whole entry, looked up): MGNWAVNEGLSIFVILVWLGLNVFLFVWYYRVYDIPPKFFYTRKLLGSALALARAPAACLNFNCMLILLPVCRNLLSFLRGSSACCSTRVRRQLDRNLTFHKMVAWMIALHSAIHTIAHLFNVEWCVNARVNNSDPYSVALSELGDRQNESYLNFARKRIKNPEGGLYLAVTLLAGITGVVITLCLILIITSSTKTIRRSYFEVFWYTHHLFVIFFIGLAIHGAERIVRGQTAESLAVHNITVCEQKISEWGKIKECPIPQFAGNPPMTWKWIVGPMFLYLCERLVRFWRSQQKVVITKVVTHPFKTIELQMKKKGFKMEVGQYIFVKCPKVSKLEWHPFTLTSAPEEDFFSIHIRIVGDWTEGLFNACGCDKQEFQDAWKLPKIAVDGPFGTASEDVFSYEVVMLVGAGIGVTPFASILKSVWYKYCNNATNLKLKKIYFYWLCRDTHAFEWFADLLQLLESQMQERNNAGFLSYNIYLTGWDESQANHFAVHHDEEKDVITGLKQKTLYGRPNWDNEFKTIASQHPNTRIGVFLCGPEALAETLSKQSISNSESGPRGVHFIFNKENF
Sequence of Streptavidin (Streptomyces avidinii) (P22629 whole entry, looked up): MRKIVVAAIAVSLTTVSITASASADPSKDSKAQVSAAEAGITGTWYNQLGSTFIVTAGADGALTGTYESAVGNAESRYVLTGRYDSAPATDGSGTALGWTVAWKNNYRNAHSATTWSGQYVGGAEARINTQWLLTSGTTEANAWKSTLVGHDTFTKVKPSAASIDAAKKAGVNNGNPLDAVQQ

| Compound | composite z-score [1] | z-score [2] | z-score [3] | z-score [4] | z-score [5] | composite z-score [6] | composite z-score [7] | composite z-score (Torsin-1A (Homo sapiens) [8]) | composite z-score (Torsin-1A (Homo sapiens) [9]) | composite z-score [10] | z-score [11] | composite z-score [12] | z-score [13] | z-score [14] | z-score [15] | z-score [16] | z-score [17] | z-score [18] | z-score [19] | z-score [20] |
| --- | --- | --- | --- | --- | --- | --- | --- | --- | --- | --- | --- | --- | --- | --- | --- | --- | --- | --- | --- | --- |
| CC(C)N1C(=O)C[C@@](C(=O)NCCCN(C)C)(c2ccc([N+](=O)[O-])cc2)[C@H]1c1ccc(CO)cc1 | -0.0942 | -1.38 (inactive) | 0.574 (inactive) | 0.764 (inactive) | 0.0255 (inactive) | -0.36 | -0.157 | -0.0639 | 0.46 | 0.249 | -0.898 (inactive) | 0.0129 | 3.55 (inactive) | 1.1 (inactive) | 1.82 (inactive) | 0.891 (inactive) | 0.23 | 0.778 (inactive) | 0.334 (inactive) | -0.00257 |
| C[N+](C)(C)CCCC[C@@H]1NC(=O)[C@H]2C[C@@H](C(=O)NCCCCCCN)[C@@H](c3ccc(O)cc3)N2C1=O | 0.408 | -0.548 (inactive) | 1.09 (inactive) | -0.528 (inactive) | -1.1 (inactive) | 0.859 | 0.108 | 0.774 | 0.545 | -0.117 | 0.429 (inactive) | 0.284 | 0.625 (inactive) | 0.328 (inactive) | -2.08 (inactive) | 0.326 (inactive) | 0.191 | 0.00341 (inactive) | -1.73 (inactive) | 0.273 |
| CC(CO)N1C(=O)[C@@H]2[C@H]3C(=O)OCC=C[C@H]3OC23C=CCN(Cc2ccccc2)C(=O)[C@@H]13 (stereo not given in full) | 0.0691 | 0.0021 (inactive) | -1.11 (inactive) | -1.44 (inactive) | -1.08 (inactive) | -0.245 | -0.21 | -1.32 | -0.14 | -0.0627 | 2.36 (inactive) | -0.191 | 0.116 (inactive) | -1.05 (inactive) | -0.355 (inactive) | -1.39 (inactive) | 0.473 | 0.991 (inactive) | 0.662 (inactive) | 1.49 |
| CCOC(=O)C1=CC[C@@H](c2ccccc2C(F)(F)F)N(S(=O)(=O)c2ccc(C)cc2)[C@H]1c1ccc(C#N)cc1 | 0.125 | -1.96 (inactive) | -0.29 (inactive) | -0.676 (inactive) | 0.465 (inactive) | 1.11 | 0.367 | 0.502 | 0.512 | 0.494 | -0.53 (inactive) | 0.165 | 0.873 (inactive) | 1.65 (inactive) | 0.341 (inactive) | 0.876 (inactive) | -0.669 | 0.823 (inactive) | 0.699 (inactive) | 0.102 |
| O=C(NCC(F)(F)F)[C@@H]1c2ccccc2C(=O)N(Cc2ccccc2C(F)(F)F)[C@H]1c1ccc(CO)cc1 | 0.38 | -0.325 (inactive) | 0.266 (inactive) | -0.295 (inactive) | 1.02 (inactive) | -0.631 | 0.0906 | 0.702 | -0.274 | 0.0223 | 0.142 (inactive) | -0.0164 | 1.45 (inactive) | 0.478 (inactive) | 0.239 (inactive) | 0.109 (inactive) | -0.537 | 0.536 (inactive) | 0.0258 (inactive) | -0.284 |
| C=CCC(OC(C)=O)[C@@H]1[C@@H](N(Cc2cc3ccccc3o2)C(=O)c2ccc(-c3ccccc3)cc2)c2cc(OCCCO)ccc2N1C(=O)c1ccc2ccccc2c1 (stereo not given in full) | -0.0582 | -0.282 (inactive) | 0.2 (inactive) | 1.22 (inactive) | 0.655 (inactive) | 0.0798 | -0.143 | 0.0664 | -0.0892 | 1.12 | -0.966 (inactive) | 0.187 | 0.923 (inactive) | 0.354 (inactive) | 0.216 (inactive) | 0.161 (inactive) | -0.109 | -1.08 (inactive) | -0.72 (inactive) | 0.869 |
| COc1ccc([Si](C)(C)[C@@H]2[C@@H](CC(=O)N3Cc4ccccc4C[C@H]3CO)O[C@]3(C(=O)N(Cc4cccc(N5C(=O)c6cccc7cccc5c67)c4)c4ccccc43)[C@H]2C)cc1 | 0.51 | -4.1 (inactive) | -0.194 (inactive) | 0.861 (inactive) | 0.838 (inactive) | 0.211 | 0.0091 | 0.786 | 0.535 | 1.19 | -0.721 (inactive) | -0.0601 | 2.4 (inactive) | 0.963 (inactive) | -0.369 (inactive) | 0.376 (inactive) | 0.015 | -0.579 (inactive) | 0.668 (inactive) | 2.34 |
| COC(=O)c1c2oc(c1C(=O)OC)C(=O)N(Cc1ccccc1)Cc1cn(nn1)C[C@H](Cc1ccccc1)NC(=O)N[C@H](CO)CC2 | 0.131 | -1.84 (inactive) | -1.12 (inactive) | 0.964 (inactive) | -1.16 (inactive) | -0.25 | -0.154 | -0.0053 | 0.218 | 0.346 | 0.959 (inactive) | -0.0942 | 1.67 (inactive) | 0.393 (inactive) | -0.252 (inactive) | 0.213 (inactive) | 1.18 | -1.13 (inactive) | 1.06 (inactive) | -0.397 |
